Source: PubChem BioAssay
Active and inactive are the calls of the source.

Assay: basal S. cerevisiae growth modulation, no modifier, primary screen, OD600, strain BY4716, 24 h, basal condition (AID 1173)
Details: OD600, 24 h, higher = more signal, called active from +8 up or from −8 down

| Structure (SMILES) | z-score |
| --- | --- |
| CCCC[C@@H]1C[C@H]1[C@@H](NS(=O)(=O)c1cccc2cccnc12)c1ccc(-c2ccccc2)cc1 | 0.444 (inactive) |
| CC(C)N1CC=CC23O[C@@H]4C=CCCOC(=O)C4[C@H]2C(=O)N(CCCCCCO)[C@@H]3C1=O (stereo partly drawn) | 0.948 (inactive) |
| CC(C)=C1C(=O)C(c2ccccc2)=C2CN3C(=O)N(CCc4ccccc4)C(=O)[C@]3(Cc3ccc(F)cc3)[C@H]21 | 0.255 (inactive) |
| CO[C@H]1O[C@H](CO)[C@@H](OC(=O)Nc2ccc(C#N)cc2)[C@H](OC(=O)c2cc3ccccc3[nH]2)[C@H]1OC(=O)c1cc2ccccc2[nH]1 | -1.05 (inactive) |
| [N-]=[N+]=NCc1ccccc1[C@@H]1OC(c2ccc(OCCCO)cc2)=N[C@]1(Cc1ccccc1)C(=O)N1CCOCC1 | -0.833 (inactive) |
| CC(C)c1ccc(NN2C(C(O)c3ccc4c(c3)OCO4)C=CC3C(=O)N(c4ccccc4)C(=O)C32)cc1 (stereo not drawn) | -0.791 (inactive) |
| COCC(=C=CC[C@@H](O)c1ccccc1OCCO)CCO | -0.853 (inactive) |
| CC(C)OC(=O)C=C1C[C@@H](c2ccc(C#N)cc2)O[C@@H](c2ccc(C#N)cc2)O1 | -0.709 (inactive) |
| CC(C)(C)N1CC=CC23O[C@@H]4C=CCCOC(=O)C4[C@H]2C(=O)N(CCCCCO)[C@@H]3C1=O (stereo partly drawn) | -0.312 (inactive) |

Assay: MM1S myeloma cell viability, profiling panel, resazurin fluorescence, basal, 24 h, PK04 Diversity Set (AID 1174);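 also: MM1S multiple myeloma cell line; test concentration not given here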
Details: higher = more signal, called active from +8 up or from −8 down

| Structure (SMILES) | z-score |
| --- | --- |
| CN(C)CCCNC(=O)[C@@H]1c2ccccc2C(=O)N(Cc2ccccc2)[C@H]1c1ccc(CO)cc1 | 0.499 (inactive) |
| COc1ccc([Si](C)(C)[C@H]2[C@H](CC(=O)N3CCC[C@H]3CO)O[C@@]3(C(=O)N(Cc4cccc(N5C(=O)COc6ccccc65)c4)c4ccccc43)[C@@H]2C)cc1 | -0.986 (inactive) |
| C=CC[C@]1(C(=O)NCc2ccccc2)N=C(c2ccc(OCCCO)cc2)O[C@H]1c1ccccc1 | -0.223 (inactive) |
| COC(=O)[C@@]1(Cc2ccc(F)cc2)[C@H]2c3cc(C(=O)N(C)C)n(Cc4ccc(OC)c(OC)c4)c3C[C@H]2CN1C(=O)c1ccccc1 | -1.8 (inactive) |
| O=C(CS)NCCCCCNC(=O)[C@H]1C[C@H]2C(=O)N3CCC[C@H]3C(=O)N2[C@H]1c1cccc(OCCO)c1 | 0.85 (inactive) |
| Cn1cccc1C(O)C1C=CC2C(=O)NC(=O)C2N1Nc1ccccn1 (stereo not drawn) | -1.28 (inactive) |
| O=C1O[C@@H](c2ccccc2)[C@@H](c2ccccc2)N2[C@@H](c3ccc(OCCO)cc3)[C@]3(C(=O)Nc4ccccc43)[C@@H](C(=O)N3CCN(c4ncccn4)CC3)[C@H]12 | -0.271 (inactive) |
| COC(=O)c1c(CC[C@@H](CO)NC(=O)N[C@H](Cc2ccccc2)Cn2cc(-c3ccccc3N)nn2)oc(C(C)=O)c1C(=O)OC | 0.505 (inactive) |
| COC(=O)[C@@H]1N=C(c2ccc(OCCCO)cc2)O[C@@H]1c1ccccc1N=[N+]=[N-] | 0.856 (inactive) |
| CCOC(=O)C1=CC[C@H]2C(=O)N(CC)C(=O)[C@@H]12 | 0.293 (inactive) |
| C=C(/C(=C/C[C@H](OC(C)=O)c1ccc(OCCO)cc1)c1cnc2ccccc2c1)C(C)C | -0.97 (inactive) |
| N#Cc1ccc(NN2C(C(O)c3cc(C(F)(F)F)cc(C(F)(F)F)c3)C=CC3C(=O)N(c4ccccc4)C(=O)C32)cc1 (stereo not drawn) | -0.758 (inactive) |
| COCCOC(=O)N1C(=O)[C@@]2(c3cc(C#CCNC(N)=O)ccc31)[C@H](c1ccccc1OCCO)N1[C@H](c3ccccc3)[C@H](c3ccccc3)OC(=O)[C@H]1[C@@H]2C(=O)N1CCN(c2ncccn2)CC1 | -0.0546 (inactive) |
| CC(C)[Si]1(C(C)C)O[C@@H](c2ccccc2)c2cc(C3CC3)nc(-c3ccccc3)c21 | 0.656 (inactive) |
| COc1ccc([Si](C)(C)[C@@H]2[C@@H](CC(=O)N3CCC[C@H]3CO)O[C@]3(C(=O)N(Cc4cccc(N5CCC5=O)c4)c4ccccc43)[C@H]2C)cc1 | -2.64 (inactive) |
| CN(C)c1ccc(C(O)C2C=CC3C(=O)N(c4ccccc4)C(=O)C3N2Nc2ccccc2F)cc1 (stereo not drawn) | -0.234 (inactive) |
| CCCCCN1CC=CC23O[C@@H]4C=CCOC(=O)[C@@H]4[C@H]2C(=O)N(CCCCCCO)[C@@H]3C1=O (stereo partly drawn) | 0.806 (inactive) |
| CC(C)(C)OC(=O)CC[C@]1(C(N)=O)COC(c2ccc(OCCCO)cc2)=N1 | -1.43 (inactive) |
| CC(C)(C)OC(=O)CC[C@]1(C(=O)NCc2ccccc2)N=C(c2ccc(OCCCO)cc2)O[C@H]1c1ccccc1 | -0.768 (inactive) |
